This note sets out measurements from PubChem BioAssay AID1036 (National Center for Advancing Translational Sciences (NCATS), 2008).

The assay can be described thus: NSCLC 1 Cell Viability Secondary Assay for qHTS Assay for Epigenetic Modulator. The note with it: NSCLC 1 cells viability, MTS absorbance, 4 days. The source says:
NIH Molecular Libraries Screening Centers Network [MLSCN] NIH Chemical Genomics Center [NCGC] MLSCN Grant: 1 X01 MH079860-01 Assay Provider: Elisabeth D. Martinez, University of Texas SW Medical Center NCGC Assay Overview: This secondary assay characterizes selected actives identified in the qHTS of the Locus Derepression (LDR) assay (PubChem AID 597). The LDR assay detects the derepression of a GFP reporter that is stably integrated in a region of the genome of murine c127i mammary cells that is presumably silenced. Compounds that cause derepression of the locus to express GFP are identified by enumerating GFP positive cells using a laser-scanning microplate cytometer. […] NSCLC 1 cell viability was measured using Cell Titer 96 AQueous One (Promega), an assay which detects the ability of metabolically active cells to reduce a tetrazolium salt substrate (MTS), into a soluble formazan product that can be measured by colorimetry.
NCGC Assay Protocol Summary NSCLC 1 cells were plated in 96-well flat bottom tissue culture dishes (Corning) and grown overnight at 37 C and 5% CO2, then treated with compounds, incubated 4 days, and assayed for viability using the Cell Titer 96 AQueous One kit (Promega) according to the manufacturer's protocol. Absorbance at 490 nm and 650 nm (reference) was measured by a Spectra Max (Molecular Devices). […]

Results filed as inconclusive are left out. Active and inactive are the calls of the source. Calls come from the whole dose curve.

Turning to `CN1CSC(=S)N(C)C1`, the outcome was inactive.
